# Experimental data as given in PubChem BioAssay (NCI).
# The panel holds about 79,000 compounds, 15% with a hit somewhere; the sample as a whole holds those more often. Values without a mark were called inactive. Active and inactive are the calls of the source. Rule as the data show it: active = growth inhibition above about 70%; inactive = the rest.
# Columns and labels:
# [1] = NCI Yeast Anticancer Drug Screen. Data for the rad52 strain (AID 147);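 also: 0% = growth of vehicle-treated control cultures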; settings: S. cerevisiae rad52 mutant growth inhibition, stronger effect = higher value
# Method in brief: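 Here a repair-compromised yeast strain receives each compound; its growth is then quantified and normalised to vehicle-only controls.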
# [2] = NCI Yeast Anticancer Drug Screen. Data for the wt1 strain (AID 149);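 also: 0% = growth of vehicle-treated wt1 cultures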; settings: S. cerevisiae wt1 strain (SPY 50644) growth inhibition, stronger effect = higher value
# Method in brief: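 Yeast wt1 strain exposed to compounds; growth inhibition measured relative to vehicle-treated controls.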
# [3] = NCI Yeast Anticancer Drug Screen. Data for the rad50EPP+ strain (AID 151);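 also: 0% = growth of vehicle-treated control cultures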; settings: S. cerevisiae rad50 mutant strain, stronger effect = higher value
# Method in brief: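 Read-out is yeast growth inhibition relative to vehicle; cells used were the rad50EPP+ strain.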
# [4] = NCI Yeast Anticancer Drug Screen. Data for the mgt1 strain (AID 153); settings: S. cerevisiae mgt1 mutant growth inhibition, stronger effect = higher value
# Method in brief: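 Measured: inhibition of mgt1 yeast growth by compound, normalized to vehicle-treated cultures.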
# [5] = NCI Yeast Anticancer Drug Screen. Data for the rad50 strain (AID 155);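 also: 0% = growth of vehicle-only cultures of the same strain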; settings: S. cerevisiae rad50 strain growth inhibition, stronger effect = higher value
# Method in brief: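 Yeast carrying a defined DNA repair defect were exposed to test compounds, and growth was compared with vehicle-treated controls to give percent inhibition.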
# [6] = NCI Yeast Anticancer Drug Screen. Data for the mec2-1 strain (AID 157); settings: S. cerevisiae mec2-1 strain, stronger effect = higher value
# Method in brief: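 Using mec2-1 yeast: add compound, measure growth, express inhibition versus vehicle-treated cultures.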
# [7] = NCI Yeast Anticancer Drug Screen. Data for the rad14 strain (AID 159);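 also: 0% = growth of vehicle-treated control cultures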; settings: S. cerevisiae rad14 strain growth inhibition, stronger effect = higher value
# Method in brief: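 Yeast cells carrying a defined DNA-repair defect were exposed to compounds, and growth inhibition was calculated relative to vehicle-treated control cultures.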
# [8] = NCI Yeast Anticancer Drug Screen. Data for the sgs1 mgt1 strain (AID 161);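 also: 0% = growth of cultures given vehicle only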; settings: S. cerevisiae sgs1 mgt1 strain, stronger effect = higher value
# Method in brief: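 Percent growth inhibition was derived by comparing compound-exposed mutant yeast with vehicle-exposed cultures. The strain carries alterations in DNA damage repair.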
# [9] = NCI Yeast Anticancer Drug Screen. Data for the CLN2oe strain (AID 163);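 also: 0% = growth of vehicle-only control cultures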; settings: S. cerevisiae CLN2oe strain, stronger effect = higher value
# Method in brief: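 Whole-cell yeast growth assay. A strain engineered for altered cell-cycle control received compound, and inhibition relative to vehicle-treated cultures was recorded.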
# [10] = NCI Yeast Anticancer Drug Screen. Data for the cln2 rad14 strain (AID 165);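 also: 0% = growth equal to vehicle treated cultures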; settings: S. cerevisiae cln2 rad14 strain, stronger effect = higher value
# Method in brief: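 Yeast strain cln2 rad14, bearing defects in cell cycle control and DNA repair, serves as the test system; values reflect growth inhibition compared with vehicle.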
# [11] = NCI Yeast Anticancer Drug Screen. Data for the bub3 strain (AID 167); settings: S. cerevisiae bub3 mutant strain, stronger effect = higher value
# Method in brief: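 Compounds were applied to a genetically altered yeast strain carrying a cell-cycle control defect. Growth inhibition was scored against vehicle-treated controls.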
# [12] = NCI Yeast Anticancer Drug Screen. Data for the wt2 strain (AID 169);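 also: 0% = growth of vehicle-treated yeast cultures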; settings: S. cerevisiae wt2 strain growth inhibition, stronger effect = higher value
# Method in brief: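 Treated yeast vs. vehicle-treated yeast: growth inhibition determined.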
# [13] = NCI Yeast Anticancer Drug Screen. Data for the mlh1 strain (AID 171);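 also: 0% = growth of vehicle-treated control cultures of the same strain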; settings: S. cerevisiae mlh1 strain growth inhibition, stronger effect = higher value
# Method in brief: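 A yeast strain with a defined genetic lesion serves as the test organism. Cultures receive compound or vehicle, and growth is measured.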
# [14] = NCI Yeast Anticancer Drug Screen. Data for the sgs1 strain (AID 173);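 also: 0% = growth of vehicle-only control cultures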; settings: S. cerevisiae sgs1 mutant, stronger effect = higher value
# Method in brief: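 A genetically defined yeast mutant is incubated with the test compound, and its growth is compared to that of the same strain given vehicle.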
# [15] = NCI Yeast Anticancer Drug Screen. Data for the mlh1 rad18 strain (AID 175); settings: S. cerevisiae mlh1 rad18 strain growth inhibition, stronger effect = higher value
# Method in brief: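 Steps: expose repair-defective yeast to compound; measure growth; express inhibition against vehicle-treated controls.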
# [16] = NCI Yeast Anticancer Drug Screen. Data for the rad18 strain (AID 177); settings: S. cerevisiae rad18 mutant growth inhibition, stronger effect = higher value
# Method in brief: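 Measured value is growth inhibition of a yeast strain bearing a DNA repair alteration, referenced to vehicle-treated cells.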
# [17] = at 5.0 µM (retest, dose inferred, filed as 0.5)
# [18] = at 50.0 µM (retest, dose inferred, filed as 5.0)
smiles,measurement,setting,value
CC(C)Cc1ncc(CCCN=C(N)N)[nH]c1=O,growth inhibition,[1]; at 1.2 µM,-7%
same,growth inhibition,[1]; at 3.7 µM,-10%
same,growth inhibition,[1]; at 11.0 µM,-5%
same,growth inhibition,[1]; at 33.0 µM,-1%
same,growth inhibition,[1]; at 100.0 µM,-5%
same,growth inhibition,[2]; at 1.2 µM,0%
same,growth inhibition,[2]; at 3.7 µM,1%
same,growth inhibition,[2]; at 11.0 µM,4%
same,growth inhibition,[2]; at 33.0 µM,3%
same,growth inhibition,[2]; at 100.0 µM,6%
same,growth inhibition,[3]; at 1.2 µM,-2%
same,growth inhibition,[3]; at 3.7 µM,-13%
same,growth inhibition,[3]; at 11.0 µM,0%
same,growth inhibition,[3]; at 33.0 µM,9%
same,growth inhibition,[3]; at 100.0 µM,9%
same,growth inhibition,[4]; at 1.2 µM,-2%
same,growth inhibition,[4]; at 3.7 µM,-5%
same,growth inhibition,[4]; at 11.0 µM,-3%
same,growth inhibition,[4]; at 33.0 µM,-6%
same,growth inhibition,[4]; at 100.0 µM,-6%
same,growth inhibition,[5]; at 1.2 µM,-14%
same,growth inhibition,[5]; at 3.7 µM,-19%
same,growth inhibition,[5]; [17],-5%
same,growth inhibition,[5]; at 11.0 µM,-21%
same,growth inhibition,[5]; at 33.0 µM,-20%
same,growth inhibition,[5]; [18],4%
same,growth inhibition,[5]; at 50.0 µM,82.8% (active)
same,growth inhibition,[5]; at 100.0 µM,2%
same,growth inhibition,[6]; at 1.2 µM,-4%
same,growth inhibition,[6]; at 3.7 µM,-2%
same,growth inhibition,[6]; [17],3%
same,growth inhibition,[6]; at 11.0 µM,-3%
same,growth inhibition,[6]; at 33.0 µM,-5%
same,growth inhibition,[6]; [18],49%
same,growth inhibition,[6]; at 50.0 µM,77.8% (active)
same,growth inhibition,[6]; at 100.0 µM,-3%
same,growth inhibition,[7]; at 1.2 µM,0%
same,growth inhibition,[7]; at 3.7 µM,1%
same,growth inhibition,[7]; at 11.0 µM,15%
same,growth inhibition,[7]; at 33.0 µM,11%
same,growth inhibition,[7]; at 100.0 µM,-2%
same,growth inhibition,[8]; [17],1%
same,growth inhibition,[8]; [18],38%
same,growth inhibition,[8]; at 50.0 µM,84.2% (active)
same,growth inhibition,[9]; at 1.2 µM,-4%
same,growth inhibition,[9]; at 3.7 µM,-5%
same,growth inhibition,[9]; at 11.0 µM,-13%
same,growth inhibition,[9]; at 33.0 µM,-11%
same,growth inhibition,[9]; at 100.0 µM,-7%
same,growth inhibition,[10]; [17],-7%
same,growth inhibition,[10]; [18],38%
same,growth inhibition,[10]; at 50.0 µM,74.5% (active)
same,growth inhibition,[11]; at 1.2 µM,-9%
same,growth inhibition,[11]; at 3.7 µM,-6%
same,growth inhibition,[11]; [17],-6%
same,growth inhibition,[11]; at 11.0 µM,-10%
same,growth inhibition,[11]; at 33.0 µM,-14%
same,growth inhibition,[11]; [18],91% (active)
same,growth inhibition,[11]; at 50.0 µM,81.8% (active)
same,growth inhibition,[11]; at 100.0 µM,-14%
same,growth inhibition,[12]; at 1.2 µM,6%
same,growth inhibition,[12]; at 3.7 µM,12%
same,growth inhibition,[12]; at 11.0 µM,15%
same,growth inhibition,[12]; at 33.0 µM,17%
same,growth inhibition,[12]; at 100.0 µM,14%
same,growth inhibition,[13]; at 1.2 µM,-11%
same,growth inhibition,[13]; at 3.7 µM,-6%
same,growth inhibition,[13]; at 11.0 µM,-6%
same,growth inhibition,[13]; at 33.0 µM,-4%
same,growth inhibition,[13]; at 100.0 µM,-1%
same,growth inhibition,[14]; at 1.2 µM,-13%
same,growth inhibition,[14]; at 3.7 µM,-12%
same,growth inhibition,[14]; at 11.0 µM,-6%
same,growth inhibition,[14]; at 33.0 µM,-3%
same,growth inhibition,[14]; at 100.0 µM,-8%
same,growth inhibition,[15]; [17],2%
same,growth inhibition,[15]; [18],55%
same,growth inhibition,[15]; at 50.0 µM,33.4%
same,growth inhibition,[16]; at 1.2 µM,-7%
same,growth inhibition,[16]; at 3.7 µM,-2%
same,growth inhibition,[16]; at 11.0 µM,-5%
same,growth inhibition,[16]; at 33.0 µM,-8%
same,growth inhibition,[16]; at 100.0 µM,-6%
